Test results from PubChem BioAssay.
Active and inactive are the calls of the source.

Legend:
[1] = tested on: Human papillomavirus type 1a protein E7 (residues 44-93); test: small molecules binding HPV E7 44-93 – biochemical, small-molecule microarray, residues 44-93, 635 nm fluorescence, primary screen (AID 1108); conditions: fluorescence 635 nm, higher = more signal;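 note: E7 fragment applied at 1 µg/mL in TBST for 1 h at 4 C; score combines spot fluorescence with its signal to noise ratio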
[2] = hepatitis C replication reporter changes, two-sided – Huh7 cells, luciferase reporter, HCV replication inhibitor project, primary screen (AID 1109); conditions: Huh7 HCV replicon luciferase reporter, 48 h; higher = more signal;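 note: huh7 hepatoma cells harbouring a luciferase neomycin HCV replicon reporter; luciferase luminescence as measure of HCV replicon replication; test concentration not given here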
[3] = biological target: Left-right determination factor 2 (Homo sapiens) (UniProt O00292); test: small molecules binding LEFTY2 protein – biochemical, small-molecule microarray, 635 nm fluorescence scan, primary screen (AID 1110); conditions: higher = more signal
[4] = biological target: Calmodulin-1 (Homo sapiens) (UniProt P0DP23); test: small molecules binding calmodulin-1 with EGTA – biochemical, small-molecule microarray, Cy5-labelled CALM1, profiling panel (AID 1111); conditions: Cy5-CALM1 binding fluorescence, higher = more signal;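 note: labelled calmodulin applied in Tris saline Tween buffer holding calcium plus EGTA and DTT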
[5] = biological target: Calmodulin-1 (Homo sapiens) (UniProt P0DP23); test: small molecules binding Ca-loaded calmodulin-1 – biochemical, small-molecule microarray, Cy5-labelled CALM1, plus calcium, artefact control for SMM control-protein annotation, profiling panel (AID 1112); conditions: Cy5-CALM1 binding fluorescence, higher = more signal;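 note: score merges spot fluorescence with signal to noise from triplicate slides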
[6] = probe aWnt5a binding to arrayed compounds – biochemical, biotinylated probe, 635/667 nm fluorescence, primary screen (AID 1113); conditions: small-molecule microarray, higher = more signal;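 note: score merges 667 nm fluorescence intensity with signal-to-noise per printed feature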
[7] = probe aShh binding to arrayed compounds – biochemical, biotinylated probe, 635/667 nm fluorescence, primary screen (AID 1114); conditions: small-molecule microarray, higher = more signal;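 note: probe is biotin-labelled aShh protein from a stem cell growth factor screen; measures binding of labelled protein to compounds printed on the slide; score merges feature fluorescence at 667 nm with signal-to-noise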
[8] = probe aNog binding to arrayed compounds – biochemical, biotinylated probe, 635/667 nm fluorescence, primary screen (AID 1115); conditions: small-molecule microarray, higher = more signal;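 note: probe is biotinylated aNog protein used at 0.15 µg/mL for 1 h at 4 C; z-score combines 667 nm fluorescence of each spot with its signal to noise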
[9] = biological target: Torsin-1A-interacting protein 1 (Homo sapiens) (UniProt Q5JTV8); test: compound microarray binding of lysate hLAP1 – cell lysate, small-molecule microarray, COS7 lysate, 635/667 nm fluorescence, primary screen (AID 1116); conditions: 635 nm fluorescence, higher = more signal
[10] = biological target: Alpha-bungarotoxin (Bungarus multicinctus) (UniProt P60615); test: compounds binding labelled alpha-BTX control protein – biochemical, small-molecule microarray, Alexa647 label, 635/667 nm fluorescence, artefact control for SMM control protein annotation, profiling panel (AID 1117); conditions: alpha-BTX-A647 binding fluorescence, higher = more signal
Albumin (Bos taurus) = Albumin (Bos taurus) (UniProt P02769); test: compounds binding labelled BSA control protein – biochemical, small-molecule microarray, Alexa647 label, 635/667 nm fluorescence, artefact control for SMM control protein annotation, profiling panel (AID 1118); conditions: BSA-A647 binding, fluorescence 635 nm, higher = more signal;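 note: score merges 667 nm emission intensity and signal-to-noise per printed compound spot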
[11] = probe aXIP binding to arrayed compounds – biochemical, NeuroSMM set, 635/667 nm fluorescence, primary screen (AID 1119); conditions: small-molecule microarray, higher = more signal, called active from +8 up or from −8 down;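 note: probe is the protein aXip251-270 applied at 1 µg/mL to compound-printed slides; binding of probe to printed compounds measured as 667 nm fluorescence plus signal to noise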
[12] = probe aNOTCH3 binding on compound microarray – biochemical, small-molecule microarray, 635/667 nm fluorescence, primary screen (AID 1120); conditions: higher = more signal;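 note: probe is a biotin-tagged antibody raised against NOTCH3 rather than NOTCH3 protein; score merges spot fluorescence near 667 nm with spot signal to noise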
[13] = probe aNOTCH2 binding on compound microarray – biochemical, small-molecule microarray, 635/667 nm fluorescence, primary screen (AID 1121); conditions: higher = more signal;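 note: score merges feature fluorescence read at 667 nm with its signal to noise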
[14] = biological target: Carbonic anhydrase 2 (Homo sapiens) (UniProt P00918); test: compounds binding carbonic anhydrase 2 – biochemical, small-molecule microarray, Alexa647-labelled CAII, profiling panel (AID 1122); conditions: CAII-A647 binding fluorescence, higher = more signal
[15] = COS7 lysate on small-molecule microarray, probe aHis, 635 nm (AID 1123); conditions: COS7 cell lysate, fluorescence, higher = more signal;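 note: z-score combines 667nm fluorescence intensity with signal-to-noise per printed compound spot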
[16] = probe aLAP1 signal on lysate-treated microarray – cell lysate, small-molecule microarray, COS7 lysate, primary screen (AID 1124); conditions: probe aLAP1, fluorescence, higher = more signal;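 note: lysate comes from COS7 cells expressing LAP1 and is applied at 0.3 µg/mL; score merges spot fluorescence near 667 nm with signal-to-noise over triplicate slides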
Sam68 (KHDRBS1) = test: compounds binding KHDRBS1 protein – biochemical, small-molecule microarray, 635 nm fluorescence, primary screen (AID 1125); conditions: higher = more signal;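 note: score merges 667 nm channel intensity with signal to noise over triplicate slides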
[17] = tested on: Chordin-like protein 2 (CHRDL2); test: compounds binding chordin-like 2 – biochemical, small-molecule microarray, 635 nm fluorescence, primary screen (AID 1126); conditions: fluorescence 635 nm, higher = more signal;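 note: printed compound slides probed with Chrdl2 protein at 4 µg/mL for 1 h at 4 C; score merges 667 nm emission intensity with signal to noise over three replicate slides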
[18] = biological target: Concanavalin-A (Canavalia ensiformis) (UniProt P02866); test: compounds binding concanavalin A lectin – biochemical, small-molecule microarray, Alexa647 label, 635 nm, artefact control for SMM control protein annotation, primary screen (AID 1127); conditions: ConA-A647 binding fluorescence, higher = more signal;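 note: z combines 667 nm emission intensity with signal-to-noise across three replicate slides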
Concanavalin-A (Canavalia ensiformis), sequence (P02866 whole entry, looked up): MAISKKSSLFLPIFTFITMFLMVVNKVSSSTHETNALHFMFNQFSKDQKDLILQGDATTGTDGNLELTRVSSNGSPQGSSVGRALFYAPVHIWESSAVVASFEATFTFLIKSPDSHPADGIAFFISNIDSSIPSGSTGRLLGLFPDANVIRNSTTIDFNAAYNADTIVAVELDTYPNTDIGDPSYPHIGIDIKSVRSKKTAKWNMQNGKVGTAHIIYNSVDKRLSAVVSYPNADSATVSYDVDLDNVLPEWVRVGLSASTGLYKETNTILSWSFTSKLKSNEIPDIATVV

Alpha-bungarotoxin (Bungarus multicinctus), sequence (P60615 whole entry, looked up): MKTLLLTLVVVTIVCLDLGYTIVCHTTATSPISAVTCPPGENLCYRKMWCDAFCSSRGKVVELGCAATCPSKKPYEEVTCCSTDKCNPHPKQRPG
Torsin-1A-interacting protein 1 (Homo sapiens), sequence (Q5JTV8 whole entry, looked up): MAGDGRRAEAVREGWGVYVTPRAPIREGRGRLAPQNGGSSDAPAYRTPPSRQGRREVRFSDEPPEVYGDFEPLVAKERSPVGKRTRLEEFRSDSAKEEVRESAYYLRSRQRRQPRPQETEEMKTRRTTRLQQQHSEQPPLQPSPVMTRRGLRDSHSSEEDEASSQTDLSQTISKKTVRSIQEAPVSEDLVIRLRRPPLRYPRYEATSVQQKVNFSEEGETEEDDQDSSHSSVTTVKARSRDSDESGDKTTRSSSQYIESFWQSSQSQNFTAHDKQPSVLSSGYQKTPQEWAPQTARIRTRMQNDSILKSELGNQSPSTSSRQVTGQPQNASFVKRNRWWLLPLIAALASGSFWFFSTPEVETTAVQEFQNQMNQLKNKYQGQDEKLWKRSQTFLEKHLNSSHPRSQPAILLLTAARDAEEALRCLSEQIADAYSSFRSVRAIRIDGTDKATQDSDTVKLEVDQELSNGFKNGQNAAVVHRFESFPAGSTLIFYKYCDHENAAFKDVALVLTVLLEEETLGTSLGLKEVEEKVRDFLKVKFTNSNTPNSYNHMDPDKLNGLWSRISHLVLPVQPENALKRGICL
Albumin (Bos taurus), sequence (P02769 whole entry, looked up): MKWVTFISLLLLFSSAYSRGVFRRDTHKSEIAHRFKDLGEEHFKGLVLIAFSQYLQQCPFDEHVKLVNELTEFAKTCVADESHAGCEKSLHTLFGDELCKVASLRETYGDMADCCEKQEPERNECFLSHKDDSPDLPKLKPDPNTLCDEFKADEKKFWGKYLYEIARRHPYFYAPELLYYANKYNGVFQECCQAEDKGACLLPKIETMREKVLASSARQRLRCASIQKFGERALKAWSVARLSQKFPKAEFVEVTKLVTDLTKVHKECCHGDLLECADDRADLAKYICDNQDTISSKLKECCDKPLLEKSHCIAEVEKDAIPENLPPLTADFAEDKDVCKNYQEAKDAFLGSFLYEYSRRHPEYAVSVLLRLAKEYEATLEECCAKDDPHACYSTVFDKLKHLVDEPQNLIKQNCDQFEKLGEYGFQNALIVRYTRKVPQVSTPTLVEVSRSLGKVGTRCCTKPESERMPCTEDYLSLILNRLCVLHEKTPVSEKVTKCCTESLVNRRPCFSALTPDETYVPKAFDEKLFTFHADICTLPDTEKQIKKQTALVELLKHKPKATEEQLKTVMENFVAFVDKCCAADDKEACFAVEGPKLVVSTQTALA
Left-right determination factor 2 (Homo sapiens), sequence (O00292 whole entry, looked up): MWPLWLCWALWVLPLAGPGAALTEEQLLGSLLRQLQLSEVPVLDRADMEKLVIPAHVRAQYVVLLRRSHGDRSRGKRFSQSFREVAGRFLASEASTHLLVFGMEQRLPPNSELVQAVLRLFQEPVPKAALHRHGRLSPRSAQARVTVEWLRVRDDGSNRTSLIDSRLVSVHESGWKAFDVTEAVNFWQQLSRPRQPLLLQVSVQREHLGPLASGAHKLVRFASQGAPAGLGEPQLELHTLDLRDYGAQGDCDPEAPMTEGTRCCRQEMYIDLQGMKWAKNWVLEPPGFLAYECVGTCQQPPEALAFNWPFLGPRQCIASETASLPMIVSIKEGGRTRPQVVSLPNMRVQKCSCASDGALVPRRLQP

Compound	composite z-score [1]	z-score [2]	composite z-score [3]	composite z-score [4]	composite z-score [5]	composite z-score [6]	composite z-score [7]	composite z-score [8]	composite z-score [9]	composite z-score [10]	composite z-score (Albumin (Bos taurus))	composite Z-score [11]	composite z-score [12]	composite z-score [13]	composite z-score [14]	composite z-score [15]	composite z-score [16]	composite z-score (Sam68 (KHDRBS1))	composite z-score [17]	composite z-score [18]
C#C[C@@H](CC)O[Si](C#CCCCC#N)(C(C)C)C(C)C	0.294	-0.923	0.0737	-0.442	-0.104	-0.139	0.0483	-0.121	0.372	-0.275	0.202	-0.608 (inactive)	-0.0391	-0.174	0.797	1.59	-0.252	0.441	0.106	-0.193
COc1ccc([Si](C)(C)[C@@H]2[C@@H](CC(=O)N3Cc4ccccc4C[C@H]3CO)O[C@]3(C(=O)N(c4ccccc4)c4ccccc43)[C@H]2C)cc1	1.38	-4.41	0.671	1.75	1.36	0.418	0.293	1.14	0.553	1.26	-0.104	8.06 (active)	0.146	0.0018	0.429	1.21	0.339	1.3	0.943	0.869
CO[C@H]1O[C@H](CO)[C@@H](OC(=O)Nc2cccc(F)c2)[C@H](OC(=O)Nc2ccccc2-c2ccccc2)[C@H]1OC(=O)Nc1ccccc1-c1ccccc1	1.48	-3.82	0.494	0.88	-0.305	0.0692	-0.0977	0.895	1.09	0.816	-0.8	0.55 (inactive)	0.206	-0.0226	0.577	2.33	0.57	1.3	0.484	0.924
CN1C(=O)C2C=CC(C(O)c3cc(C(F)(F)F)cc(C(F)(F)F)c3)N(Nc3ccccc3)C2C1=O (stereo not given)	0.792	-1.08	-0.715	0.345	-0.151	-0.0346	-0.138	0.369	1.68	0.0299	0.969	0.309 (inactive)	-0.149	-0.147	0.831	2.96	-0.23	0.891	-0.616	-0.0932
C=C(C)C1CCC(C(O)C2C=CC3C(=O)N(C)C(=O)C3N2Nc2cc(OC)c(OC)c(OC)c2)CC1 (stereo not given)	1.4	-0.355	0.428	0.655	-0.157	0.0101	-0.0243	0.993	-0.161	1.26	0.941	-0.0192 (inactive)	0.263	-0.0598	0.703	1.46	0.0507	1.29	0.464	0.974
COC(=O)[C@@]1(Cc2ccc(F)cc2)[C@H]2c3cc(C(=O)N4CCCC4)n(CC4CC4)c3C[C@H]2CN1C(=O)c1ccccc1	1.39	-1.94	1.29	2.43	0.701	0.0139	0.184	1.96	1.22	1.33	0.87	1.5 (inactive)	1.07	0.416	0.765	2.99	0.888	1.3	-0.621	0.553
CC(C)C(=C=CC[C@H](O)c1cccc(OCCO)c1)CCO	0.133	0.121	-0.0916	-0.427	-0.224	-0.0165	0.201	-0.272	0.0879	0.115	0.361	0.372 (inactive)	-0.173	-0.14	0.512	0.397	-0.207	-0.126	-0.298	-0.0543
CCOC(=O)C[C@H]1[C@H](OC(=O)c2ccccc2-c2ccccc2)[C@@H](NC(=O)c2ccc3ccccc3n2)c2cc(OCCCO)ccc2N1C(=O)c1ccccc1	1.29	-1.7	0.487	-0.0187	-0.457	-0.0519	-0.248	-0.347	0.291	0.414	-0.321	0.311 (inactive)	0.038	-0.14	0.286	0.824	-0.0982	1.33	0.374	0.37
CC1(C)C(=O)C(c2ccccc2)=C2CN3C(=O)N(CCc4ccccc4)C(=O)C3(Cc3ccc(C(F)(F)F)cc3)C=C21 (stereo not given)	1.19	-1.66	-0.668	1.36	0.858	0.0226	1.05	1.8	0.393	0.234	0.925	-0.301 (inactive)	0.561	0.306	0.581	2.1	0.014	0.764	-1.06	0.702
COCCOC(=O)N1C(=O)[C@@]2(c3cc(C#Cc4ccc(OC)cc4)ccc31)[C@H](c1ccc(OCCO)cc1)N1[C@H](c3ccccc3)[C@H](c3ccccc3)OC(=O)[C@H]1[C@@H]2C(=O)Nc1nc2ccccc2s1	1.34	-1.54	0.225	1.91	0.487	0.0017	1.52	0.0044	0.699	0.885	0.862	-0.436 (inactive)	-0.0967	0.0402	0.309	1.3	0.176	1.29	-0.122	1.13
CC(C)C[C@@H]1NC(=O)[C@@]23C(=O)N[C@@H](Cc4ccccc4)C2[C@H](C)[C@@]2(C)O[C@H]2C3/C=C/C/C=C\CNC(=O)[C@@H](C)NC1=O (stereo not given in full)	-0.702	0.0935	0.58	-0.463	-1.19	-0.228	0.0899	-0.636	-0.212	-0.116	0.663	-0.106 (inactive)	-0.251	-0.196	0.449	-0.128	-0.217	-0.604	0.643	0.075
